Paper PMC4336329 (PLoS ONE, 2015)
Among all 310,000 compounds or so, about 14,000 (4.5%) showed an effect of 50% or more. The effect is printed as a negative number. Shown is part of a subset that was picked to be rich in strong results.

Each compound was assayed against human ether-à-go-go-related gene (hERG) potassium channel (human, UniProt Q12809) (assay: primary screen, population patch clamp on CHO cells stably expressing hERG; higher = less effect of the substance).
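Note: peak tail current of the secondary pulse compared with the same well before compound.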

human ether-à-go-go-related gene (hERG) potassium channel, sequence (Q12809 whole entry, looked up): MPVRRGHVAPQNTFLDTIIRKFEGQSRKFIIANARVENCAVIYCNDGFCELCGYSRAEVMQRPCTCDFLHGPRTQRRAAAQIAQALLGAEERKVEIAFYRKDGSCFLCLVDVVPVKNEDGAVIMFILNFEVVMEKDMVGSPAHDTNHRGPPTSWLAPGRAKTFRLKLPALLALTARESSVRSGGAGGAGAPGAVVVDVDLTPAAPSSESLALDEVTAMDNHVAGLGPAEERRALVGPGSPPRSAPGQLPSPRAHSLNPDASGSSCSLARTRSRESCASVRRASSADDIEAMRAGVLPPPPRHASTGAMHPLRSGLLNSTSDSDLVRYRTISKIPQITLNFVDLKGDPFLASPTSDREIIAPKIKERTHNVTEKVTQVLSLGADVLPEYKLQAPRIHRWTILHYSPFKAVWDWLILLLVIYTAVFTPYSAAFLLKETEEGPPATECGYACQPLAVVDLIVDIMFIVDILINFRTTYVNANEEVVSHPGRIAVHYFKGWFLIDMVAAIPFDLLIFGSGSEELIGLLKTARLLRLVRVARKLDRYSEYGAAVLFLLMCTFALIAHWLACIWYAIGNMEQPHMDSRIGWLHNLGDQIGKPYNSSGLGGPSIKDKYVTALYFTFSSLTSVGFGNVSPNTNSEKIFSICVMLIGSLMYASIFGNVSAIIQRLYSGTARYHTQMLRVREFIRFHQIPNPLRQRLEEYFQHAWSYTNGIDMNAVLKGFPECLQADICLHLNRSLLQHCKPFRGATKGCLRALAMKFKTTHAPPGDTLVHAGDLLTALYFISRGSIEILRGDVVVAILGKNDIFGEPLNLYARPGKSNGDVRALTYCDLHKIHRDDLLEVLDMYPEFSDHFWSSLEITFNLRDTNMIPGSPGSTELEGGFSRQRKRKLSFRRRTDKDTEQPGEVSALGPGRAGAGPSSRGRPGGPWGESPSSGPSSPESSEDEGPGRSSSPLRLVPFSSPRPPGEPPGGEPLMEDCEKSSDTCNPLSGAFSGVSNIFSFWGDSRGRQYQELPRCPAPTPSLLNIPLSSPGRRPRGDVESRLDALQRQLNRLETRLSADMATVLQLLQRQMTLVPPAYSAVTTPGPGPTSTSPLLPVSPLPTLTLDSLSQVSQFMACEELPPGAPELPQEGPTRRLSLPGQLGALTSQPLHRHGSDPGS

Row | SMILES | hERG current change (%, negative = inhibition) at 10uM [%]
1 | CC(C)N1CCC(N2CCN(Cc3ccc(-c4ccccc4Cl)o3)CC2CCO)CC1 (stereo not drawn) | -66.6
2 | CC(CN1CCC(n2nccc2NC(=O)C2CCCC2)CC1)c1ccccc1 (stereo not drawn) | -24
3 | c1ccc(-c2csc3ncnc(NCCCN4CCOCC4)c23)cc1 | -13.2
4 | CCOC(=O)c1oc2ccccc2c1CN1CC(C)OC(C)C1 (stereo not drawn) | -0.576
5 | Cc1nc(N/N=C/c2ccc(Br)cc2)cc(N2CCOCC2)n1 | -0.525
6 | CCOCCCN(C)C1CCN(C(=O)c2oc3ccccc3c2NC(=O)Cc2ccc(F)cc2)CC1 | -77.8
7 | COc1ccc(/C=C/c2c([N+](=O)[O-])c(=O)n(C)c(=O)n2C)c(OC)c1OC | 13
8 | O=C(Nc1cccc(C(=O)N2CCOCC2)c1)c1ccccc1Cl | -17
9 | C=CCNC(=O)NC(=O)COn1nnc2ccc(S(=O)(=O)N(C)C)cc21 | 5.69
10 | O=[N+]([O-])c1cccc(-c2ccc(C(=S)N3CCN(c4ccccc4)CC3)o2)c1 | 27.7
11 | CCn1c(/C=C/Nc2ccccc2)[n+](CC)c2ccc(C(=O)OCC(F)(F)F)cc21.[I-] | -81.6
12 | CCNC(=S)N1CCC(c2nc3ccccc3s2)CC1 | -25.7
13 | Cn1c2ccccc2c2c(C(=O)NCC3CCCO3)cn(C3CCCC3)c(=O)c21 (stereo not drawn) | -0.664
14 | COC(=O)c1c(NC(=O)c2nc3nc(C)cc(C(F)F)n3n2)sc2c1CCC2 | 5.97
15 | CCOc1cc(C2Nc3ccccc3C(=O)N2c2ccccc2)ccc1O (stereo not drawn) | 4.38
16 | COc1ccc(Cl)cc1NC(=S)NCc1cccnc1 | -15.3
17 | CCOC(=O)C1(CCCc2ccccc2)CCN(C(=O)CSC)CC1 | -24.1
18 | COc1cc(CN2CCC(C)CC2)ccc1OCc1ccccc1.O=C(O)C(=O)O | -52.9
19 | COc1cccc(/C=C2\SC(=N)N(c3ccc(F)cc3)C2=O)c1 | 9.22
20 | CC(=O)c1c(C)[nH]c(C(=O)Nc2cc(S(=O)(=O)N3CCCCC3)ccc2C)c1C | 2.24
21 | O=C(Oc1ccc2ccc(=O)oc2c1)c1ccccc1 | 14.2
22 | CCn1ccnc1CN1CCN(CCC(C)C)C(CCO)C1 (stereo not drawn) | 18.9
23 | O=S(=O)(c1cccc(Cl)c1)N1CCC(c2nc3ccccc3[nH]2)CC1 | 2.21

Row | SMILES | hERG current change (%, negative = inhibition) at 10uM [%]
24 | COc1ccc(C(CNCC(=O)Nc2ccccc2F)N(C)C)cc1.O=C(O)C(=O)O (stereo not drawn) | -35.1
25 | COCCN=C1N[C@@H](c2ccccc2)C(C(=O)OC)=C(C)N1Cc1ccccc1 | -16.8
26 | Cc1cc2oc(=O)c(CC(=O)NCCCN(C)C)c(C)c2c2occ(C(C)(C)C)c12 | -69.1
27 | COC(=O)[C@]1(C)N[C@H](c2ccc(SC3CCCCC3)c(OC)c2)[C@@H]2C(=O)N(C)C(=O)[C@@H]21.O=C(O)C(F)(F)F | -16.6
28 | O=C(CCN1C(=O)c2ccccc2S1(=O)=O)Nc1cccc2ccccc12 | -5.33
29 | Cc1ccc2c(c1)N(CC(=O)N1CCN(c3nc4ccccc4s3)CC1)C(=O)C(C)O2 (stereo not drawn) | -54.5
30 | S=C(NCc1ccccc1)N1CCN(Cc2ccc3c(c2)OCO3)CC1 | -16.7
31 | CSCC(NS(=O)(=O)c1ccc(C)cc1)C(=O)O (stereo not drawn) | 8.98
32 | COc1cccc(O)c1CN1CCCC(C(=O)c2cccc(C(F)(F)F)c2)C1 (stereo not drawn) | -57.5
33 | Cn1ccnc1C1CCCCN1Cc1nc(-c2ccc3c(c2)OCO3)no1 (stereo not drawn) | -7.65
34 | COc1ccc(N(CC(=O)NCCSCc2ccco2)S(=O)(=O)c2ccc(C)cc2)cc1 | -17.9
35 | COc1cccc(NC(=O)CCc2nnc3ccc(N4CCN(c5cccc(OC)c5)CC4)nn23)c1 | 13.6
36 | Cc1nn(-c2nnc(NC3CCCCC3)nn2)c(C)c1Br | 10.8
37 | COc1ccc(CCC(C)NCc2ccc(Cl)c(Cl)c2)cc1 (stereo not drawn) | -53.7
38 | O=C1C2ON(c3ccccc3)C(c3cccnc3)C2C(=O)N1c1ccccc1 (stereo not drawn) | 18.1
39 | CC(C)(C)OC(=O)NCCCCCc1nnc(SCC(=O)Nc2cccc(Cl)c2)o1 | -50.7
40 | Cc1oc2cc(O)ccc2c(=O)c1Oc1ccccc1 | -10.2
41 | COc1cc(OC)cc(C(=O)N2CCC(C(=O)c3ccc(F)cc3)CC2)c1 | -30.8
42 | CC(=O)C(=Nc1ccccc1Cl)NNc1ccc(Cl)cc1 | 17.3
43 | Cc1[nH]c2ccccc2c1C(c1ccccn1)N1CCC(C(N)=O)CC1 (stereo not drawn) | -11.4
44 | Cc1oc(CC(C)C)cc1C(=O)NCCCC(=O)O | 13.6
45 | CC(=O)N1CCN(c2ccc([N+](=O)[O-])cc2)CC1 | -55.9
